# Measurements from ChEMBL document CHEMBL1961873, “Compounds: GSK PKIS; Assays: Nanosyn kinase panel” (2012).
# Columns and labels:
# [1] = biological target: 5'-AMP-activated protein kinase catalytic subunit alpha-2 (Homo sapiens) (UniProt P54646); conditions: at 1 µM
# [2] = biological target: T1, NUAK family SNF1-like kinase 1 (Homo sapiens) (UniProt O60285); conditions: at 0.1 µM
# T1 sequence (whole entry): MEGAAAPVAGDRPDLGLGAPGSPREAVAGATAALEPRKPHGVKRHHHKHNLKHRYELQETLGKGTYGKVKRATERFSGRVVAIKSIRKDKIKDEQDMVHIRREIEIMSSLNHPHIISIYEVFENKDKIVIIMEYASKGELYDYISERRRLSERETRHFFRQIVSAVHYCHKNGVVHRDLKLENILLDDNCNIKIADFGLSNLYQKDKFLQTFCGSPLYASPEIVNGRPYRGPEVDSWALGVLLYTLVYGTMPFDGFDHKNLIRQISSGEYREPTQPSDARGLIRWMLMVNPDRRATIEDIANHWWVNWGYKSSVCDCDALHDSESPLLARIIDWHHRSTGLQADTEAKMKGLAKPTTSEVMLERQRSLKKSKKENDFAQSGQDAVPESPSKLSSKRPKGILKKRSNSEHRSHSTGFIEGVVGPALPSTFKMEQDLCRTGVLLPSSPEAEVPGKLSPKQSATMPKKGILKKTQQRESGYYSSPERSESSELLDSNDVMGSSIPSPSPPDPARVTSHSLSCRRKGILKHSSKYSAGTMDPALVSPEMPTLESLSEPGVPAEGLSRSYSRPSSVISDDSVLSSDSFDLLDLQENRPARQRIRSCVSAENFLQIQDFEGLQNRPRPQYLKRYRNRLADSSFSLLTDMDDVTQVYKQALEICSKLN
# [3] = biological target: T1, NUAK family SNF1-like kinase 1 (Homo sapiens); conditions: at 1 µM
# [4] = biological target: T2, Serine/threonine-protein kinase BRSK1 (Homo sapiens) (UniProt Q8TDC3); conditions: at 0.1 µM
# T2 sequence (whole entry): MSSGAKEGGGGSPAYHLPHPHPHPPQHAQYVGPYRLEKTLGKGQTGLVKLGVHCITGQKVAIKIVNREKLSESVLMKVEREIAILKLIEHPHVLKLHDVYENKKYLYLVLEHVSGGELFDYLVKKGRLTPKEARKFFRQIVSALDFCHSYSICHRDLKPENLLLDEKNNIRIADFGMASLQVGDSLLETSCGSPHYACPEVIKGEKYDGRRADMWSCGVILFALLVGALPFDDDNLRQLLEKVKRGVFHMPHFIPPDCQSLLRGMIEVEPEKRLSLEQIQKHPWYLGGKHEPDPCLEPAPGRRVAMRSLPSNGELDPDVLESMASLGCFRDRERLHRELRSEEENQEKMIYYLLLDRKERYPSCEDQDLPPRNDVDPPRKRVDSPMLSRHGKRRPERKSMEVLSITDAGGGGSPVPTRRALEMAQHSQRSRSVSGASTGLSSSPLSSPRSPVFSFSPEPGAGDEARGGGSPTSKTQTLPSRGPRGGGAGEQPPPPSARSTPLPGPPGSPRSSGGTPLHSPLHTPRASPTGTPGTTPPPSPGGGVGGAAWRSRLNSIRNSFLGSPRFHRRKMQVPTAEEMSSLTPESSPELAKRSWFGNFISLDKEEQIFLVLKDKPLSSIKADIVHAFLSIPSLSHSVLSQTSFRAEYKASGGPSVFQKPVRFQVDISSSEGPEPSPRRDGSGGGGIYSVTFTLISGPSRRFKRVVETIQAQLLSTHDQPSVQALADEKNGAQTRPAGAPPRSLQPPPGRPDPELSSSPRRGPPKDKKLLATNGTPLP
# [5] = biological target: T2, Serine/threonine-protein kinase BRSK1 (Homo sapiens); conditions: at 1 µM
# [6] = biological target: T3, Serine/threonine-protein kinase BRSK2 (Homo sapiens) (UniProt Q8IWQ3); conditions: at 0.1 µM
# T3 sequence (whole entry): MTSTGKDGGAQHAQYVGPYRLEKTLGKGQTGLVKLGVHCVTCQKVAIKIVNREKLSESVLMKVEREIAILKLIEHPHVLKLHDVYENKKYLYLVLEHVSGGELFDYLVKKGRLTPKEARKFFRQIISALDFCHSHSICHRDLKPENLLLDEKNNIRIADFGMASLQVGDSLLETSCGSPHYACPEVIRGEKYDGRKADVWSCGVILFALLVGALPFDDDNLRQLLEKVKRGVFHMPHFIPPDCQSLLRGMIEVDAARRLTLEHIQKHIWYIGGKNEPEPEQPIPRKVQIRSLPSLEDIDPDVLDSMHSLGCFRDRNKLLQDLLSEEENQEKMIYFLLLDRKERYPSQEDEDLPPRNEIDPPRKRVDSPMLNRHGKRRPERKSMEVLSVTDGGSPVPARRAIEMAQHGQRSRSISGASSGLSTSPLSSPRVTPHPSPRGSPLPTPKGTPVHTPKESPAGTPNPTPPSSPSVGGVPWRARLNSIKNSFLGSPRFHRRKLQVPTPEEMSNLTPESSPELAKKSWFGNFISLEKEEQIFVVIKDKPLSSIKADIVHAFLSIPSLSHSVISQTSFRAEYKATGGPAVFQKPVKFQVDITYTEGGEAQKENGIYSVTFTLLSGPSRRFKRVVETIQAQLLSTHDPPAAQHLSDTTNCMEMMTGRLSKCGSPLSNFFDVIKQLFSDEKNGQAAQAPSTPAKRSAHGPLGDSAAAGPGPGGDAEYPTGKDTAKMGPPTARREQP
# [7] = biological target: T3, Serine/threonine-protein kinase BRSK2 (Homo sapiens); conditions: at 1 µM
# [8] = biological target: Calcium/calmodulin-dependent protein kinase type 1D (Homo sapiens) (UniProt Q8IU85); conditions: at 0.1 µM
# Sequence of Calcium/calmodulin-dependent protein kinase type 1D (Homo sapiens) (Q8IU85 whole entry, looked up): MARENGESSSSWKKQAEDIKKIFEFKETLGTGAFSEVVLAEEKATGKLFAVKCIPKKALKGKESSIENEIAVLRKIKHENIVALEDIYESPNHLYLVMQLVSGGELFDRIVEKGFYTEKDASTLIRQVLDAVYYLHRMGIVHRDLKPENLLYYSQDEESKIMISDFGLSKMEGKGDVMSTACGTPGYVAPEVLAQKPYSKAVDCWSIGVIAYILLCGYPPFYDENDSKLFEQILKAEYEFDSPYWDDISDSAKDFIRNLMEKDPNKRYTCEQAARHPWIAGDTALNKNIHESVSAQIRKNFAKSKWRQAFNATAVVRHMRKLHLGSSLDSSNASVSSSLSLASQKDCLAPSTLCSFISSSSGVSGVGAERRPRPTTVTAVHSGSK
# [9] = biological target: Calcium/calmodulin-dependent protein kinase type 1D (Homo sapiens) (UniProt Q8IU85); conditions: at 1 µM
# [10] = biological target: Calcium/calmodulin-dependent protein kinase type II subunit alpha (Homo sapiens) (UniProt Q9UQM7); conditions: at 0.1 µM
# Sequence of Calcium/calmodulin-dependent protein kinase type II subunit alpha (Homo sapiens) (Q9UQM7 whole entry): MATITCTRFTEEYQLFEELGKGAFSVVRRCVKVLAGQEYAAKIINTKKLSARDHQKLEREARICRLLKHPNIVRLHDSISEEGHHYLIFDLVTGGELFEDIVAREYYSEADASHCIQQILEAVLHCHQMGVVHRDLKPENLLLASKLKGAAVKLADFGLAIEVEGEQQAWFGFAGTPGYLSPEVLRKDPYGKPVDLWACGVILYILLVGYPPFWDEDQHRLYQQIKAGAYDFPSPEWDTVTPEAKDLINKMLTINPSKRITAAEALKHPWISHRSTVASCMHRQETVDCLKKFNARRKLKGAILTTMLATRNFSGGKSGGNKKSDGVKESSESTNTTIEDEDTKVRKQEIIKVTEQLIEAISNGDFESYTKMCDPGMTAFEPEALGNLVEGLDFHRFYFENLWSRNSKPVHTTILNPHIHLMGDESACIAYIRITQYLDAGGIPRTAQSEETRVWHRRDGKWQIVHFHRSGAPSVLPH
# [11] = biological target: Calcium/calmodulin-dependent protein kinase type II subunit alpha (Homo sapiens) (UniProt Q9UQM7); conditions: at 1 µM
# [12] = biological target: Calcium/calmodulin-dependent protein kinase type II subunit delta (Homo sapiens) (UniProt Q13557); conditions: at 0.1 µM
# Sequence of Calcium/calmodulin-dependent protein kinase type II subunit delta (Homo sapiens) (Q13557 whole entry): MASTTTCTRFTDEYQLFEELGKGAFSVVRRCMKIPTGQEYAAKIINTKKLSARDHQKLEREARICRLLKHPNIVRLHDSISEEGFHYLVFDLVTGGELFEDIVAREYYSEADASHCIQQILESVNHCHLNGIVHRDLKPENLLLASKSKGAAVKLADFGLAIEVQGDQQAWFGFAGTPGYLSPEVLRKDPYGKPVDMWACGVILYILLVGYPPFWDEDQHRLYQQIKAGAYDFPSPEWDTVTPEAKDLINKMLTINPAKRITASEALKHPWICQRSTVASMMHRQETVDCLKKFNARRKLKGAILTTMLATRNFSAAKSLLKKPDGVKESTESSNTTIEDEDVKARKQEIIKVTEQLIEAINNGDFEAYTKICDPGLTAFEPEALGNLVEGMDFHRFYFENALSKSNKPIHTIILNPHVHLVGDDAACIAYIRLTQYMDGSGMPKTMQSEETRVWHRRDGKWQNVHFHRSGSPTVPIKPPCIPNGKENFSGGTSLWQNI
# [13] = biological target: Calcium/calmodulin-dependent protein kinase type II subunit delta (Homo sapiens) (UniProt Q13557); conditions: at 1 µM
# [14] = biological target: T4, Calcium/calmodulin-dependent protein kinase type IV (Homo sapiens) (UniProt Q16566); conditions: at 0.1 µM
# T4 sequence (whole entry): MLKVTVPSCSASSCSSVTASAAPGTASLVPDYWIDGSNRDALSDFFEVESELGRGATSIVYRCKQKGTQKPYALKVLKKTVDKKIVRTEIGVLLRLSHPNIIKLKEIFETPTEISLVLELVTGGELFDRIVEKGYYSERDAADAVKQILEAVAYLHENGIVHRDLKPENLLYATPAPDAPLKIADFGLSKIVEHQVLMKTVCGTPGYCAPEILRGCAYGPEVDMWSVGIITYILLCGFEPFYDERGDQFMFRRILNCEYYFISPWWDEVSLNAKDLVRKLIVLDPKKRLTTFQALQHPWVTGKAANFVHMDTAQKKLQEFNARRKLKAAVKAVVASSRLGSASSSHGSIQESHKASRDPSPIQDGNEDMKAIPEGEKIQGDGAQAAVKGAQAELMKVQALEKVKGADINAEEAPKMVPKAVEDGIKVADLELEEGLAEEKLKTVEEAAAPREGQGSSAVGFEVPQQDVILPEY
# [15] = biological target: T4, Calcium/calmodulin-dependent protein kinase type IV (Homo sapiens); conditions: at 1 µM
# [16] = biological target: T5, Serine/threonine-protein kinase Chk1 (Homo sapiens) (UniProt O14757); conditions: at 0.1 µM
# T5 sequence (whole entry): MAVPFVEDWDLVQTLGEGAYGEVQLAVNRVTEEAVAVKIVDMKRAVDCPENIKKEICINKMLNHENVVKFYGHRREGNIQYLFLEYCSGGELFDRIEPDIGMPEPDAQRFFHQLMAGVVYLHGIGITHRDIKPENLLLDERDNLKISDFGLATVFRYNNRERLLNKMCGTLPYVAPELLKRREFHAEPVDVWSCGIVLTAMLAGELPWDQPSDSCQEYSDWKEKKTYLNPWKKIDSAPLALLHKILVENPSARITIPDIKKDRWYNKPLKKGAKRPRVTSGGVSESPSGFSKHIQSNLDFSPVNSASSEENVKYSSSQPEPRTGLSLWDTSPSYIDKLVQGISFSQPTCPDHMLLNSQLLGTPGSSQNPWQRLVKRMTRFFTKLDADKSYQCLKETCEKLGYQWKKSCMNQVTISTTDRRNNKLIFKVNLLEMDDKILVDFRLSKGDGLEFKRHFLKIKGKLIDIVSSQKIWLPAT
# [17] = biological target: T5, Serine/threonine-protein kinase Chk1 (Homo sapiens); conditions: at 1 µM
# [18] = biological target: Serine/threonine-protein kinase Chk2 (Homo sapiens) (UniProt O96017); conditions: at 0.1 µM
# Sequence of Serine/threonine-protein kinase Chk2 (Homo sapiens) (O96017 whole entry): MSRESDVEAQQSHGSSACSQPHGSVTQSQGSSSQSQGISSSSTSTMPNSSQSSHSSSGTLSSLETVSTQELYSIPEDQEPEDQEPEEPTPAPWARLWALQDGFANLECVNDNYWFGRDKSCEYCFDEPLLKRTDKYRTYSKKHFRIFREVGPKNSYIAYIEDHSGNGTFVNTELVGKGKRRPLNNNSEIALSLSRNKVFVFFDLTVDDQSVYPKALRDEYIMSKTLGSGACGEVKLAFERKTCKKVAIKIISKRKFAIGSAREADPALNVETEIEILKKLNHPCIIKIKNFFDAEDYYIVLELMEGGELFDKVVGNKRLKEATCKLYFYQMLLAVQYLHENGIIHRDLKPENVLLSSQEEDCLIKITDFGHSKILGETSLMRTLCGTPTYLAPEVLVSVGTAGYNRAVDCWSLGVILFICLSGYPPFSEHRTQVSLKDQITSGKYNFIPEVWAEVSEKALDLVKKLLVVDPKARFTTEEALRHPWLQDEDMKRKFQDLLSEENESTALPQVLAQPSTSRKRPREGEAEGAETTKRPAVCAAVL
# [19] = biological target: Serine/threonine-protein kinase Chk2 (Homo sapiens) (UniProt O96017); conditions: at 1 µM
# [20] = biological target: Death-associated protein kinase 1 (Homo sapiens) (UniProt P53355); conditions: at 0.1 µM;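 note: reported figure is the mean inhibition of DAPK1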
# Sequence of Death-associated protein kinase 1 (Homo sapiens) (P53355 whole entry, looked up): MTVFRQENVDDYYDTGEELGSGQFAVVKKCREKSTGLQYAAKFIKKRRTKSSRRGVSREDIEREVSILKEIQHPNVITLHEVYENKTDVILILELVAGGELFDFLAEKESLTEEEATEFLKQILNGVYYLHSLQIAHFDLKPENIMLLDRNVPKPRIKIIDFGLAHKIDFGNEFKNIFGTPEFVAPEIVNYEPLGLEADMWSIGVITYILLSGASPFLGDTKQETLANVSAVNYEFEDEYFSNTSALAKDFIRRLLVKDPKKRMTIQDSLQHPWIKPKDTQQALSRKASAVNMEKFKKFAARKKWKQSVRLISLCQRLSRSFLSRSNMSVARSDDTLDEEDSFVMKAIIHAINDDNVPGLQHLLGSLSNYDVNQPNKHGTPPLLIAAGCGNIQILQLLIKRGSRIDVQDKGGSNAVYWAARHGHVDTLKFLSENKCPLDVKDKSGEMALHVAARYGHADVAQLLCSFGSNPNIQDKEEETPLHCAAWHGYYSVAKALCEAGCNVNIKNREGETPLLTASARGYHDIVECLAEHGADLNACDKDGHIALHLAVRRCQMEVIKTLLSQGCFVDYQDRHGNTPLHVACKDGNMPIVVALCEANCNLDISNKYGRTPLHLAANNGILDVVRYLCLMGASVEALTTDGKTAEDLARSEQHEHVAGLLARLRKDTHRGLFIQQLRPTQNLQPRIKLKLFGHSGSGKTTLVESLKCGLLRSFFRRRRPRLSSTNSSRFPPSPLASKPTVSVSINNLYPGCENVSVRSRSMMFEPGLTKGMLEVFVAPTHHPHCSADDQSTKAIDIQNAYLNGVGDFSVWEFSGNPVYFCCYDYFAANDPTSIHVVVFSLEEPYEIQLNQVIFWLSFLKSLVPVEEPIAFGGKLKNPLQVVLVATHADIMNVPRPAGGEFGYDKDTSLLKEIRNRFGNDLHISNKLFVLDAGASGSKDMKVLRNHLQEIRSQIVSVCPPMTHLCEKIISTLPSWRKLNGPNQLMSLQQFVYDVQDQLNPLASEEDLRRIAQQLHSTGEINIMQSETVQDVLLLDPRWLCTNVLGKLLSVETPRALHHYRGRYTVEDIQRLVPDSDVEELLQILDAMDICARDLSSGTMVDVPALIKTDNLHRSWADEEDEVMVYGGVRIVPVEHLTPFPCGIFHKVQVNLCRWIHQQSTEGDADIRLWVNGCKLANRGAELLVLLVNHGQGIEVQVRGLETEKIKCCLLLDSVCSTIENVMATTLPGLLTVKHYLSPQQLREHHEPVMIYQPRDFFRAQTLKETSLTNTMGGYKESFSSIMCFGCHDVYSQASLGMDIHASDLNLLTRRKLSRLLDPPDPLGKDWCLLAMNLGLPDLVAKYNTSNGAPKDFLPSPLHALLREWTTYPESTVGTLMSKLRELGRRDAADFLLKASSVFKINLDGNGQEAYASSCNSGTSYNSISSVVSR
# Sequence of 5'-AMP-activated protein kinase catalytic subunit alpha-2 (Homo sapiens) (P54646 whole entry, looked up): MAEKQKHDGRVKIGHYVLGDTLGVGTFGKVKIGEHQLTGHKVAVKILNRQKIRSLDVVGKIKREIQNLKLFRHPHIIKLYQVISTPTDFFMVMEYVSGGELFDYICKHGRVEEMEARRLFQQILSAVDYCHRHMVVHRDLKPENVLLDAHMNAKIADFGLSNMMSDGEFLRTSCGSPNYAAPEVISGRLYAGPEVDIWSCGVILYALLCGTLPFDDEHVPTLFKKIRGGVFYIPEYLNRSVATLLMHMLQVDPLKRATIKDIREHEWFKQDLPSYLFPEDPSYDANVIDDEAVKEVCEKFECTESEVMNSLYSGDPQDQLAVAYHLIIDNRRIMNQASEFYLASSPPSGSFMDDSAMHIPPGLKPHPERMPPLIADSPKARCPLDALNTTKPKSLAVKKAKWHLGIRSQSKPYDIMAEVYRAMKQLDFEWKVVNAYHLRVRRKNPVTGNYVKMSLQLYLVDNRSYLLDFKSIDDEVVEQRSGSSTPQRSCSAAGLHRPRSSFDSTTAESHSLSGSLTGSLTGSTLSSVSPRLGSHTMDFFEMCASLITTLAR
Structure (SMILES),inhibition [1] [%],inhibition [2] [%],inhibition [3] [%],inhibition [4] [%],inhibition [5] [%],inhibition [6] [%],inhibition [7] [%],inhibition [8] [%],inhibition [9] [%],inhibition [10] [%],inhibition [11] [%],inhibition [12] [%],inhibition [13] [%],inhibition [14] [%],inhibition [15] [%],inhibition [16] [%],inhibition [17] [%],inhibition [18] [%],inhibition [19] [%],inhibition [20] [%]
Cc1ccc(Nc2ccnc(Nc3cccc(C(N)=O)c3)n2)cc1O,5.29,7.76,41.1,0.1,6.23,2.24,9.72,1.34,4.12,3.21,3.19,2.94,5.54,-0.64,-0.14,1,2.08,2.56,12.8,1.62
Cc1nc(-c2ccccc2)n2nc(NCCCN3CCOCC3)ncc12,4.91,0.66,20.3,1.1,-0.76,1.22,2.49,1.67,2.49,2.42,3.41,2.22,3.36,0.88,2.05,1.78,3.88,2.24,4.72,3.5
CS(=O)(=O)Nc1cccc(-c2ccc3c(NC(=O)C4CC4)n[nH]c3c2)c1,6.02,-0.11,1.95,3.46,18.7,2.32,19.1,2.26,1.87,7.84,2.85,3.31,3,1.21,0.65,1.78,1.91,0.51,0.84,1.43
O=S(=O)(CCOCc1ccc(-c2ccc3ncnc(Nc4ccc(OCc5cccc(F)c5)c(Cl)c4)c3c2)o1)c1ccccc1,1.68,-2.09,-0.72,-0.74,1.37,1.25,2.98,0,0.46,-0.52,-0.9,0.42,1.29,-1.19,-1.67,3.34,2.55,1.33,3.09,1.67
Nc1nccc(-c2c(-c3ccc(F)cc3)nn3cc(C(F)(F)F)ccc23)n1,0.34,0.16,-3,-0.37,0.47,0.15,-0.77,-1.67,-2.05,0.49,-1.99,0.49,-0.48,-0.17,-1,-1.52,-2.44,0.02,-0.27,2.24
CC(C)c1ccc2c(c1)NC(=O)/C2=N/Nc1ccc(S(N)(=O)=O)cc1,0.27,11,41.7,0.3,1.21,-0.18,7.2,-0.63,1.05,-0.9,0.01,-0.56,0.81,-0.87,0.54,-7.82,0.1,0.32,0.01,-0.88
CN(c1ccc(NC(=O)Nc2ccc(OC(F)(F)F)cc2)cc1)c1ccnc(Nc2cccc(S(N)(=O)=O)c2)n1,2.41,-0.52,10.1,1.53,5.53,1.94,1.96,-0.31,0.2,3.05,-1.5,1.07,0.14,-0.96,0.59,1.72,-0.01,5.43,25.9,3.79
COC(=O)c1cncc(/C=C/c2c(C)cc(O)cc2C)c1,2.21,3.22,8.1,-1.29,7.61,1.09,6.54,-0.5,-0.32,1.91,3.06,1.37,3,-2.74,-4.13,3.13,3.49,2.38,4.27,4.88
COc1ccc(-c2nn3ncccc3c2-c2ccnc(Nc3cccc(C(F)(F)F)c3)n2)cc1,3.96,0.91,-0.63,-0.24,1.65,2.63,2.85,0.46,0.37,2.25,-0.66,1.66,0.95,1.07,-0.19,1.85,-3.09,2.01,1.61,4.24
O=C1Nc2ccc(-c3cccnc3)cc2C1=Cc1cc(Br)c(O)c(Br)c1,7.03,-0.34,4.71,2.51,4.37,2.22,2.32,1.08,4.01,2.95,5.84,3.26,7.6,0.54,-0.48,3.16,0.96,3.4,8.93,1.41
Nc1nccc(C#Cc2cncnc2Nc2ccc(OCc3cccc(F)c3)c(Cl)c2)n1,6.02,2.82,9.68,3.95,8.92,4.89,10.8,-0.54,2.27,3.24,5.08,8.4,8.79,-0.4,0.61,1.22,7.61,2.66,5.77,3.9
N#Cc1c(NC(=O)c2ccccc2F)sc2c1CCCC2,0.55,2.6,3.42,0.36,1.62,1.76,3.8,-0.22,0.3,-2.24,-0.29,-2.56,1.91,0.87,1.11,-0.69,-3.66,-0.83,-2.63,-1.42
[O-][S+]1CCN(Cc2ccc(-c3ccc4ncnc(Nc5ccc(OCc6ccccc6)c(Cl)c5)c4c3)o2)CC1,1.22,-2.45,-2.99,0.95,0.18,1.49,2.79,-0.14,0.11,-0.84,-1.1,0.81,1.03,-1.57,-1.23,3.06,-0.08,1.32,2.85,1.85
